40 targets from the supplement of paper PMC10849652 can be followed below.

The full data set covers some 7,900 targets. This sample favours those with a hit. About 0.6% of all pairs of compound and target were hits. Unmarked numbers belong to inactive results.

Sequence of UniProt P23919 (P23919 whole entry, looked up): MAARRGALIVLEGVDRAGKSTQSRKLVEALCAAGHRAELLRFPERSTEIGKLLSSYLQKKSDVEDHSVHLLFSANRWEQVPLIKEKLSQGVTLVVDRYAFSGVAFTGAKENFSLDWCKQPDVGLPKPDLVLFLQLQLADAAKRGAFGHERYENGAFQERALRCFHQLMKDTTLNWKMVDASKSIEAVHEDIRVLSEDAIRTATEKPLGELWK
Sequence of UniProt O94905 (O94905 whole entry, looked up): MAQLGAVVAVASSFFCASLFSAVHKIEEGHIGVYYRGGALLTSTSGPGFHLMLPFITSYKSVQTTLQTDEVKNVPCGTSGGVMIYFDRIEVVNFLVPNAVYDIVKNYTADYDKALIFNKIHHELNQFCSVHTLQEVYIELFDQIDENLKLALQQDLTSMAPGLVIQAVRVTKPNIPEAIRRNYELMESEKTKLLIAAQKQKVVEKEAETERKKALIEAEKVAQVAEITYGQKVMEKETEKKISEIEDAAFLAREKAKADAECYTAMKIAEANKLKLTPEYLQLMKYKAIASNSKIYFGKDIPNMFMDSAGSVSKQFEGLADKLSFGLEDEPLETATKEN
Sequence of UniProt Q96A65 (Q96A65 whole entry, looked up): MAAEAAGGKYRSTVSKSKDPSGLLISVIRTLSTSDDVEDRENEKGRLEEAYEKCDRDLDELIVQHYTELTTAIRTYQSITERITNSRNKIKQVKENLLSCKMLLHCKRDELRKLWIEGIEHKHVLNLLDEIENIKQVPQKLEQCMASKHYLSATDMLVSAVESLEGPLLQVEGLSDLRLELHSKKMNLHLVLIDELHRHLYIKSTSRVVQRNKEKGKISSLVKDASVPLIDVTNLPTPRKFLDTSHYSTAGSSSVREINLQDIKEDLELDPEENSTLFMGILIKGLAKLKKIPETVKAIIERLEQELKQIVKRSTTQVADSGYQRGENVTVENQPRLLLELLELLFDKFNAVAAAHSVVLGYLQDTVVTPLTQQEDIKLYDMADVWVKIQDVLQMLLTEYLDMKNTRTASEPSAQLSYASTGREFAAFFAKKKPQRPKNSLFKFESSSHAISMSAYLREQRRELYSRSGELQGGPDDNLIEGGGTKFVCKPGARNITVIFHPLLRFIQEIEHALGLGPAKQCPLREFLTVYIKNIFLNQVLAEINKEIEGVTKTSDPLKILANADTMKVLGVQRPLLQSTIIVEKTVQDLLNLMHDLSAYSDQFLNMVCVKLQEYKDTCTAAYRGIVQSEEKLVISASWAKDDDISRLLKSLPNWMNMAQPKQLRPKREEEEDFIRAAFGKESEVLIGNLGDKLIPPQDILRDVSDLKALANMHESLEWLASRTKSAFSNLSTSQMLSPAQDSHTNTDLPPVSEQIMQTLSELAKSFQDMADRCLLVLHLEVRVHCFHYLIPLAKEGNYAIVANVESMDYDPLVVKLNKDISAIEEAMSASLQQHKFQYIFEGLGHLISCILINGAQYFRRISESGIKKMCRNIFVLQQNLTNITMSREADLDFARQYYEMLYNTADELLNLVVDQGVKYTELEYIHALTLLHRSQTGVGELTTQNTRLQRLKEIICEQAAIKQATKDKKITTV
Sequence of UniProt Q6IAN0 (Q6IAN0 whole entry, looked up): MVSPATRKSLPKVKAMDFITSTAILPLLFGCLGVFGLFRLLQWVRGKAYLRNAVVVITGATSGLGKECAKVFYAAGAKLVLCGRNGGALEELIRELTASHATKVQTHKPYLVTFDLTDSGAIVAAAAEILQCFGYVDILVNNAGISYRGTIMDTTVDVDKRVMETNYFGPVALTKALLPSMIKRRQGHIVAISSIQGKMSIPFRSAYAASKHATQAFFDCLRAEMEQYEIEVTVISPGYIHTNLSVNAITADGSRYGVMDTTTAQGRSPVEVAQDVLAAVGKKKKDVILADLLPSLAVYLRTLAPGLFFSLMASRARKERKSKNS
Sequence of UniProt Q8N5C7 (Q8N5C7 whole entry, looked up): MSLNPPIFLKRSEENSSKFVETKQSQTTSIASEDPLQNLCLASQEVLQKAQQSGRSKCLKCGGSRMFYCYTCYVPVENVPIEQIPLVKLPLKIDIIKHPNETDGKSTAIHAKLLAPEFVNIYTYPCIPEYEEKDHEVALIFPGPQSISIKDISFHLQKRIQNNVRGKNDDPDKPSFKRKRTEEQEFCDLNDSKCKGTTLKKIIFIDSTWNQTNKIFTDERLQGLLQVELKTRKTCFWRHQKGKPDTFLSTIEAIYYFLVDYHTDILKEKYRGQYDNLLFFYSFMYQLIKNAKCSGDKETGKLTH
Sequence of UniProt P26641 (P26641 whole entry, looked up): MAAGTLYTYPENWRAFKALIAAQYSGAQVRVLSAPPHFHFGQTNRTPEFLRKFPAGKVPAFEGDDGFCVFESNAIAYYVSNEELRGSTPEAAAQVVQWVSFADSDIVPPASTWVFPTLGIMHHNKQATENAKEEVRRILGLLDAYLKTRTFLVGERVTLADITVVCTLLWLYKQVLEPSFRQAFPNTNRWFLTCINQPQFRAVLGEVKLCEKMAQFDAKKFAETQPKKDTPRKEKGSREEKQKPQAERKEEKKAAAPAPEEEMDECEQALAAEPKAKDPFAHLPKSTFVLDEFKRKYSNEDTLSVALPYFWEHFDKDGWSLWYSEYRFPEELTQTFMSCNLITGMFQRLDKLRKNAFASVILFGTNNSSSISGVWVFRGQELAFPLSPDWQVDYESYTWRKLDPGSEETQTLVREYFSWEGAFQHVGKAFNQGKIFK
Sequence of UniProt O60573 (O60573 whole entry, looked up): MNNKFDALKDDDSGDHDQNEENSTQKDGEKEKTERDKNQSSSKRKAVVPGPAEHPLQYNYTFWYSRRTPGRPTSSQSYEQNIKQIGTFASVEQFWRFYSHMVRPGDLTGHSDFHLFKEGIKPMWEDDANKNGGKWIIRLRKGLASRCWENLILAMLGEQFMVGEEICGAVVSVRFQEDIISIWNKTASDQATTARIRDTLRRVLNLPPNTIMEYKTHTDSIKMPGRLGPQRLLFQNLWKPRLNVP
Sequence of UniProt P09622 (P09622 whole entry, looked up): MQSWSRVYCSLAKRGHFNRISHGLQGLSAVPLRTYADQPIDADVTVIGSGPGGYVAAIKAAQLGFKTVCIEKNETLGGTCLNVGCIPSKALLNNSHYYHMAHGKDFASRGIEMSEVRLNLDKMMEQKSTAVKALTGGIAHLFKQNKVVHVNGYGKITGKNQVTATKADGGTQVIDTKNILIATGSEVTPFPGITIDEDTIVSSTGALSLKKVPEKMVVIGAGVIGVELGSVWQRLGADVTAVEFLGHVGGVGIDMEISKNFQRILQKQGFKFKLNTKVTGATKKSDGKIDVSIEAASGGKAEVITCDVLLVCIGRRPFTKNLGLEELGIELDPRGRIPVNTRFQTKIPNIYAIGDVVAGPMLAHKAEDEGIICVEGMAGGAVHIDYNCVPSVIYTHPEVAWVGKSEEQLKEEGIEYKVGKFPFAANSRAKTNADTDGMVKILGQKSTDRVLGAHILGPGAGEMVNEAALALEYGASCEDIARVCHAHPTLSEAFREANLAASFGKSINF
Sequence of UniProt Q5NDL2 (Q5NDL2 whole entry, looked up): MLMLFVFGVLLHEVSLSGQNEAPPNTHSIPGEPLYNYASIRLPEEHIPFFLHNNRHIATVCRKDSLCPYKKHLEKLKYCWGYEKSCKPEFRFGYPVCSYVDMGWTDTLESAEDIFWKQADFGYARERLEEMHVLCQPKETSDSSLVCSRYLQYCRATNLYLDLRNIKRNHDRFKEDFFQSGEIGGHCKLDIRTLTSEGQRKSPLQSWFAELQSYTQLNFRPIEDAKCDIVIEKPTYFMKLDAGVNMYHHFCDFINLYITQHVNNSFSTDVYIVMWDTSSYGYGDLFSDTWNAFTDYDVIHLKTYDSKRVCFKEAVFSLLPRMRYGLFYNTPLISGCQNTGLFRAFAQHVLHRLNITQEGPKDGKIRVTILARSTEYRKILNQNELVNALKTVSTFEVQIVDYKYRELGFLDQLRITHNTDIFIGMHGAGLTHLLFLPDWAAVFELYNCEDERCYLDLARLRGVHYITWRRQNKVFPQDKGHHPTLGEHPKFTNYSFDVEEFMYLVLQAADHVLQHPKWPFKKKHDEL
Sequence of UniProt Q5QP82 (Q5QP82 whole entry, looked up): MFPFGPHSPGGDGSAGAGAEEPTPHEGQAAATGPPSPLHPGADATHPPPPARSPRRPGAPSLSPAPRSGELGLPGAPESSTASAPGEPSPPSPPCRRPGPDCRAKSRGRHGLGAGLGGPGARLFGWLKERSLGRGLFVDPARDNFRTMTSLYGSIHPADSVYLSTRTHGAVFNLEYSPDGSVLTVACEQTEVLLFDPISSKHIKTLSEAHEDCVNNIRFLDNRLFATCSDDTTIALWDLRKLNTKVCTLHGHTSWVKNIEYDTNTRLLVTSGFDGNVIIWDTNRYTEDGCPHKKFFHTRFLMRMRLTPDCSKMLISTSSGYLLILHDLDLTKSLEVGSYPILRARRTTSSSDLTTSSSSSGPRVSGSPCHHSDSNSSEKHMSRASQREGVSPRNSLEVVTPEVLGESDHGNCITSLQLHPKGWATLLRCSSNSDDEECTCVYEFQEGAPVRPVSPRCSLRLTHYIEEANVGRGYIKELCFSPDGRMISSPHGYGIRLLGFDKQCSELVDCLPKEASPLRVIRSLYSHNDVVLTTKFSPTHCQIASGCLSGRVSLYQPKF
Sequence of UniProt Q9BPY3 (Q9BPY3 whole entry, looked up): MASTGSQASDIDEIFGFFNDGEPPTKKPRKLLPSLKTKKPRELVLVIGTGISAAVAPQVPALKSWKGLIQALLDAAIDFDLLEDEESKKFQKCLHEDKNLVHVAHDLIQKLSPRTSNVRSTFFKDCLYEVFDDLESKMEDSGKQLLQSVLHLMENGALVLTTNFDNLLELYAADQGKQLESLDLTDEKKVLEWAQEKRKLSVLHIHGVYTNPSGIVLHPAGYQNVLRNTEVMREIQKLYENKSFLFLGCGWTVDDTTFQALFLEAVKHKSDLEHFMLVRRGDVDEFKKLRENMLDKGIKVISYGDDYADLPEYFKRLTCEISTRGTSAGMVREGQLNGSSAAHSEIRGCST
Sequence of UniProt Q6P3W2 (Q6P3W2 whole entry, looked up): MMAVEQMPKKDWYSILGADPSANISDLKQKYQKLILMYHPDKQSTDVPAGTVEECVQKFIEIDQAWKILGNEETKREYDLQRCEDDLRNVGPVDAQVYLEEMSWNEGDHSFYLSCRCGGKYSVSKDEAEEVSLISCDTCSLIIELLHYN

Compound in the first test: CCCc1cc(C)[nH]c(=O)c1CNC(=O)c1cc(-c2ccnc(N3CCN(C)CC3)c2)cc2c1cnn2C(C)C
In words: log2 fold change, soluble protein after heating vs DMSO (PISA); higher = thermal stabilisation; K562 cells, 10 uM, 30 min; active = over 0.2 and 3.5 SD of the protein, either way, in both replicates (recomputed). The essentials: (§1)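 Soluble protein was quantified by TMTpro 16plex LC-MS/MS after channel sums were equalised. It was obtained as the supernatant after 21,000xg for 90 min from pooled aliquots of K562 cells (2×10^6 cells/mL, 10 μM compound, 30 min) heated for 3 min across 48°C-58°C and extracted in PBS with 0.5% NP-40 at 4°C. Thermal stability values are relative to control samples and come from duplicates. They are given as log2 fold changes.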
Regarding DNAJC7 (UniProt Q99615), the log2 fold change was 0.02.

Take EXOC4 (UniProt Q96A65): the log2 fold change is 0.01.

As to EXOC7 (UniProt Q9UPT5), the log2 fold change was 0.079.

In the case of DPP8 (UniProt Q6V1X1), the log2 fold change was -0.176.

As to EIF4G1 isoform 8 (UniProt Q04637), the log2 fold change is 0.119.

With DTWD2 (UniProt Q8NBA8), the log2 fold change was -0.006.

Take ERLIN1 (UniProt O75477): the log2 fold change is 0.065.

Consider DMAC1 (UniProt Q96GE9), for which the log2 fold change is -0.04.

Take DYRK1A isoform 2 (UniProt Q13627): the log2 fold change was -0.019.

For the target ECH1 (UniProt Q13011), the log2 fold change was -0.065.

With EHBP1L1 (UniProt Q8N3D4), the log2 fold change is 0.025.

On to CWC27 (UniProt Q6UX04), for which the log2 fold change was 0.009.

For the target EEF1G isoform 2 (UniProt P26641), the log2 fold change was 0.095.

In the case of DLD (UniProt P09622), the log2 fold change is 0.029.

Consider DTWD1 (UniProt Q8N5C7), for which the log2 fold change is 0.036.

On to CTSV (UniProt O60911), for which the log2 fold change was -0.062.

On to FAM122A (UniProt Q96E09), for which the log2 fold change was 0.026.

Take DTNBP1 (UniProt Q96EV8): the log2 fold change is -0.026.

Consider ERLIN2 (UniProt O94905), for which the log2 fold change is 0.12.

With EIF3J (UniProt O75822), the log2 fold change is 0.004.

Regarding CTSB (UniProt P07858), the log2 fold change was -0.025.

CTU1 (UniProt Q7Z7A3): the log2 fold change is -0.035.

For the target DHRS7B (UniProt Q6IAN0), the log2 fold change was 0.04.

Turning to EIF4A1 (UniProt P60842), the log2 fold change was 0.151.

Consider DNAJC24 (UniProt Q6P3W2), for which the log2 fold change was 0.027.

On to DCUN1D1 (UniProt Q96GG9), for which the log2 fold change is -0.028.

Take DCAF10 (UniProt Q5QP82): the log2 fold change is -0.121.

DBR1 (UniProt Q9UK59): the log2 fold change is -0.033.

For EOGT (UniProt Q5NDL2), the log2 fold change was -0.043.

For the target EIF2AK1 (UniProt Q9BQI3), the log2 fold change was 0.179.

Regarding DHCR24 (UniProt Q15392), the log2 fold change is 0.434.

Turning to DTYMK (UniProt P23919), the log2 fold change was -0.1.

ELOVL1 (UniProt Q9BW60): the log2 fold change was -0.063.

In the case of FAM118B (UniProt Q9BPY3), the log2 fold change is 0.044.

In the case of EED, A0A5F9ZI63, the log2 fold change is -0.204 (active).

As to DHRS3 (UniProt O75911), the log2 fold change was -0.035.

EIF4E2 (UniProt O60573): the log2 fold change is 0.

In the case of DHX16 (UniProt O60231), the log2 fold change was -0.011.

ESYT1 isoform 2 (UniProt Q9BSJ8): the log2 fold change is 0.148.

In the case of FAM114A2 (UniProt Q9NRY5), the log2 fold change is -0.058.

Compound in the next test: CCN(CC)Cc1ccc2cc(COC(=O)Nc3ccc(C(=O)NO)cc3)ccc2c1 [givinostat]
The test is described as above. The essentials:
as §1
As for DNAJC7 (UniProt Q99615), the log2 fold change was 0.032.

On to EXOC4 (UniProt Q96A65), for which the log2 fold change is 0.133.

As to EXOC7 (UniProt Q9UPT5), the log2 fold change is 0.09.

Turning to DPP8 (UniProt Q6V1X1), the log2 fold change was -0.026.

For EIF4G1 isoform 8 (UniProt Q04637), the log2 fold change is 0.057.

Regarding DTWD2 (UniProt Q8NBA8), the log2 fold change was -0.139.

With ERLIN1 (UniProt O75477), the log2 fold change was 0.014.

Take DMAC1 (UniProt Q96GE9): the log2 fold change was -0.179.

As for DYRK1A isoform 2 (UniProt Q13627), the log2 fold change is 0.038.

Consider ECH1 (UniProt Q13011), for which the log2 fold change is 0.129.

As for EHBP1L1 (UniProt Q8N3D4), the log2 fold change was 0.026.

As to CWC27 (UniProt Q6UX04), the log2 fold change was 0.082.

Take EEF1G isoform 2 (UniProt P26641): the log2 fold change was -0.013.

As for DLD (UniProt P09622), the log2 fold change is -0.06.

With DTWD1 (UniProt Q8N5C7), the log2 fold change was -0.172.

As to CTSV (UniProt O60911), the log2 fold change is 0.194.

Regarding FAM122A (UniProt Q96E09), the log2 fold change was 0.064.

Turning to DTNBP1 (UniProt Q96EV8), the log2 fold change is -0.014.

Take ERLIN2 (UniProt O94905): the log2 fold change was 0.038.

As for EIF3J (UniProt O75822), the log2 fold change was 0.011.

Regarding CTSB (UniProt P07858), the log2 fold change was -0.007.

Turning to CTU1 (UniProt Q7Z7A3), the log2 fold change was 0.043.

With DHRS7B (UniProt Q6IAN0), the log2 fold change was -0.029.

As to EIF4A1 (UniProt P60842), the log2 fold change is 0.06.

With DNAJC24 (UniProt Q6P3W2), the log2 fold change is 0.07.

With DCUN1D1 (UniProt Q96GG9), the log2 fold change was -0.018.

With DCAF10 (UniProt Q5QP82), the log2 fold change is -0.094.

With DBR1 (UniProt Q9UK59), the log2 fold change was -0.16.

Consider EOGT (UniProt Q5NDL2), for which the log2 fold change was 0.02.

On to EIF2AK1 (UniProt Q9BQI3), for which the log2 fold change is -0.051.

For the target DHCR24 (UniProt Q15392), the log2 fold change was 1.21 (active).

Take DTYMK (UniProt P23919): the log2 fold change was -0.007.

As for ELOVL1 (UniProt Q9BW60), the log2 fold change was 0.067.

For the target FAM118B (UniProt Q9BPY3), the log2 fold change is 0.063.

EED, A0A5F9ZI63: the log2 fold change is 0.082.

In the case of DHRS3 (UniProt O75911), the log2 fold change was -0.051.

Regarding EIF4E2 (UniProt O60573), the log2 fold change is 0.031.

As to DHX16 (UniProt O60231), the log2 fold change is 0.017.

For the target ESYT1 isoform 2 (UniProt Q9BSJ8), the log2 fold change was 0.116.

FAM114A2 (UniProt Q9NRY5): the log2 fold change is -0.017.
